# Laboratory results from PubChem BioAssay (NCI).
# “And” between values parts separate entries of the source, which are not always exact repeats. Equal entries are not always repeated. This is part of a sample that, as a whole, favours compounds with a hit. Of some 83,000 tested, about 20% had one in any assay.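 Method: cells in 96-well plates; compound added at one concentration; 48 h incubation; percent growth measured; values under 10 scored active.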 The source made the active and inactive calls.
# Test system: MCF7 breast
# Assay: NCI-60 one-dose screen, 48 h (100 = growth as untreated, 0 = no growth, -100 = all killed)
# Conditions: 10 µM unless noted
row,SMILES,growth
1,O=C1CC(c2ccccc2)NCCCCN2CC(CN1)C(C(O)c1ccccc1)C2=O (stereo not drawn),97.3% [100 µM] (inactive) and 76% [100 µM] (inactive)
2,CSc1nc(Br)nc2ncn(C3CC(Oc4ccc(C)cc4)C(COc4ccc(C)cc4)O3)c12 (stereo not drawn),64.8% [100 µM] (inactive) and -36.2% [100 µM] (active)
3,Cn1c2c(c3ccccc3c1=O)C(=O)c1ccccc1-2,26.8% [100 µM] (inactive) and 7.69% [100 µM] (active)
4,COc1cc(C)c2c(c1C=O)Oc1c(c(C)c(O)c3c1C(O)OC3=O)OC2=O (stereo not drawn),1.49% [100 µM] (active) and 87.3% [100 µM] (inactive)
5,COC(=O)c1cnn2c1n[n+]([O-])c1ccccc12,68.2% [100 µM] (inactive) and 11.8% [100 µM] (inactive)
6,Cc1ccc(NC(=O)/C(Cc2cc(=O)oc3cc(O)ccc23)=N\NC(C)(C)C)cc1C,117% [100 µM] (inactive) and 97.1% [100 µM] (inactive)
7,Cc1ccc(/C=N/Nc2cnccn2)s1,14.7% [100 µM] (inactive) and 4.18% [100 µM] (active)
8,Cc1ccc(OCC2OC(n3cnc4nc(N)nc(Cl)c43)CC2Oc2ccc(C)cc2)cc1 (stereo not drawn),45.4% [100 µM] (inactive) and -87.9% [100 µM] (active)
9,COC(=O)/C=C\C(C#N)(C#N)N=Cc1ccsc1,-73.8% [100 µM] (active) and -39.1% [100 µM] (active)
10,CC(C)O/N=C/c1cc(NC(=S)OC(C)C)ccc1Cl,-77.4% [100 µM] (active) and 3.65% [100 µM] (active)
11,C=CCNC1=C2C[C@@H](C)C[C@@H](OC)[C@@H](OC(=O)CCCN)[C@H](C)/C=C(\C)[C@@H](OC(N)=O)[C@H](OC)/C=C\C=C(/C)C(=O)NC(=CC1=O)C2=O,-82% [100 µM] (active) and -94.9% [100 µM] (active)
12,CCC(c1ccc(N(C)C)cc1)C1NC(=S)NC1=O (stereo not drawn),37.9% [100 µM] (inactive) and 10.5% [100 µM] (inactive)
13,C/C=C1\NC(=O)[C@H]2CSSCCC=C[C@H](CC(=O)N[C@H](C(C)C)C(=O)N2)OC(=O)[C@H](C(C)C)NC1=O,-73.3% [0.1 µM] (active) and -95.5% [0.1 µM] (active)
